The values that follow come from the supplement of paper PMC7556523.

Unmarked numbers belong to inactive results.

In test [1] the test system is Sporothrix brasiliensis CBS 133006. Put plainly: growth inhibition relative to untreated control; higher = more growth inhibition (more antifungal activity), active = 80 or more; extreme values may be limits of the assay. Conditions: 1 µM; 48 h. An outline of the steps: (§1)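 Before testing, the reference isolates were kept in brain heart infusion broth with 2% glucose at 36°C for 7 days to give yeast-form cells. These cells, at 1 x 10^5 CFU/ml, received library compounds at a final 1 μM and were held 48 h at 35°C in 5% CO2. Growth was checked by eye under an inverted light microscope and quantified spectrophotometrically in quadruplicate, and the value is percent growth inhibition versus untreated cells.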

Test [2] concerns Sporothrix schenckii ATCC 32286. The test is described as above. The note with it: 1 µM; 48 h. The method in brief: as §1

Regarding `COc1cc(NC(C)CCCN)c2ncccc2c1` (stereo not given), the growth inhibition in test [1] was 1%; in test [2], 4.25%.

Consider `N=C(N)c1ccc(OCCCCCOc2ccc(C(=N)N)cc2)cc1`, for which the values for the growth inhibition in test [1] and in test [2] were 93.5% (active) and 72%, respectively.

For `O=C(NCc1nnc2n1CCCCC2)c1ccc(-c2ccc(F)cc2)o1`, the growth inhibition was 11.2% in test [1] and 0% in test [2].

Take `O=C(Nc1cccnc1)c1c(O)c2cccc3c2n(c1=O)CC3`: the figures for the growth inhibition in test [1] and in test [2] were 19.5% and 11.2%, respectively.

Take `O=S(=O)(c1ccc(Cl)cc1)N1CCN(C(=S)NCc2ccco2)CC1`: the growth inhibition in test [1] is 0%; in test [2], 12%.

For `CCc1c(C)nc(-n2nc(C)cc2NC(=O)c2ccccc2SC)[nH]c1=O`, the values for the growth inhibition in test [1] and in test [2] were 93.5% (active) and 76.8%, respectively.

For `COc1ccc2nccc(NC(=O)C3CCN(CCc4ccc(Cl)cc4)CC3)c2n1`, the figures for the growth inhibition in test [1] and in test [2] were 39% and 0%, respectively.

`CC(C)(C)n1nc(-c2ccccc2)c2c(N)ncnc21`: the values for the growth inhibition in test [1] and in test [2] were 0% and 9%, respectively.

For the molecule `CNC(=O)C1Cc2ccccc2N1C(=O)Cc1ccc(F)cc1` (stereo not given), the figures for the growth inhibition in test [1] and in test [2] were 32.2% and 3.25%, respectively.

As for `CS(=O)(=O)N1CCC(CCn2nc(Cc3cccc4ccccc34)c3c(N)ncnc32)CC1`, the growth inhibition is 5.5% in test [1] and 14% in test [2].

Consider `CS(=O)(=O)Cc1nc2ccccc2oc1=O`, for which the growth inhibition in test [1] was 21.8%; in test [2] it was 4.75%.

`NCC(c1cccs1)S(=O)(=O)c1ccccc1` (stereo not given): the growth inhibition was 24.2% in test [1] and 0% in test [2].

As for `COc1cccc2c(C)nc(N=C(N)N)nc12`, the growth inhibition in test [1] was 10%; in test [2], 20.8%.

Regarding `O=C(Cn1ccnc1[N+](=O)[O-])NCc1ccccc1`, the values for the growth inhibition in test [1] and in test [2] were 13.8% and 4%, respectively.

Regarding `CCCCc1ccc(NC(=O)Nc2ccc(O[C@H]3CCCC[C@@H]3N(C)c3ccccc3)c(F)c2)cc1`, the growth inhibition in test [1] is 0%; in test [2], 4.25%.

Regarding `CC(C)/N=c1\cc2n(-c3ccc(Cl)cc3)c3ccccc3nc-2cc1Nc1ccc(Cl)cc1`, the values for the growth inhibition in test [1] and in test [2] were 7.25% and 12.2%, respectively.

As for `COc1ccc(N(CCc2cccc(C)n2)C(C)=O)cc1`, the growth inhibition in test [1] is 0%; in test [2] it was 1.25%.

Consider `CN1CCN(S(=O)(=O)c2ccc(-c3ccc4c(Nc5ncc(Cl)cn5)ccnc4c3)cc2)CC1`, for which the growth inhibition in test [1] was 13%; in test [2] it was 10.8%.

In the case of `Cn1ccnc1CNCCS(=O)(=O)c1cccc(Nc2ccc(-c3cccc(F)c3)cn2)c1`, the values for the growth inhibition in test [1] and in test [2] were 4.25% and 0%, respectively.

As for `O=C(NCCN1CCCC1)c1cc(NCCN2CCOCC2)nc2ccc(Cl)cc12`, the growth inhibition in test [1] is 4.5%; in test [2] it was 0%.

For the molecule `COc1cccc(CC(=O)N2CCC(n3c(C)nc4ccc(F)cc43)CC2)c1`, the growth inhibition in test [1] is 7.5%; in test [2], 6.25%.

Regarding `CC(=O)Nc1ccc(-c2noc(CC3CCCN(Cc4cccc(F)c4C)C3)n2)cc1` (stereo not given), the growth inhibition in test [1] is 10.2%; in test [2], 0.5%.

Take `O=C(NC1CC1)c1ccc(CSCc2ccccc2Cl)o1`: the results for the growth inhibition in test [1] and in test [2] were 6.25% and 2%, respectively.

As to `CC(C)(CN)c1nc(-c2ccc(Cl)c(O)c2)c(-c2ccnc(N)n2)[nH]1`, the growth inhibition in test [1] was 7%; in test [2], 21.8%.

For the molecule `CN1CCN(c2cc(-c3ccc(F)cc3)nc(-c3ccncc3)n2)CC1`, the growth inhibition in test [1] was 7%; in test [2], 12.2%.

For `CC(C)C(NC(=O)Cc1cccc2ccccc12)C(=O)Nc1cccc(C#N)c1` (stereo not given), the growth inhibition in test [1] was 4%; in test [2], 9.25%.

Turning to `c1cncc(NCc2ccc(-c3cc4ccncc4cc3OC3CCNCC3)s2)c1`, the growth inhibition in test [1] is 20.8%; in test [2], 3%.

For the molecule `C[C@H](c1ccc2c(c1)CCCC2)N(C)c1ncc2c(N)nc(N)nc2n1`, the values for the growth inhibition in test [1] and in test [2] were 10% and 0%, respectively.

As to `Cc1ccc(-c2cc(C(=O)Nc3cccnc3)c3cc(Br)ccc3n2)cc1`, the growth inhibition was 25.2% in test [1] and 0% in test [2].

Turning to `COc1cccc(NC(=O)c2c(NC(=O)c3cccnc3)sc3c2CCC3)c1`, the growth inhibition in test [1] was 15.8%; in test [2], 13.8%.

For the molecule `Nc1ncnc2c1ncn2[C@@H]1O[C@H](COS(=O)(=O)NC(=O)c2ccccc2O)[C@@H](O)[C@H]1O`, the figures for the growth inhibition in test [1] and in test [2] were 5.25% and 9%, respectively.

As for `CNC(=O)C1Cc2c([nH]c3cc(Cl)ccc23)C2(CCN(CCc3ccccc3)CC2)N1` (stereo not given), the growth inhibition is 10.8% in test [1] and 0% in test [2].

For the molecule `Cc1ccc(S(=O)(=O)n2cc(-c3ccnc(N)c3)c3cc(Br)cnc32)cc1`, the values for the growth inhibition in test [1] and in test [2] were 0% and 5.25%, respectively.

`O[C@@H](c1cc(C(F)(F)F)nc2c(C(F)(F)F)cccc12)[C@H]1CCCCN1`: the results for the growth inhibition in test [1] and in test [2] were 6% and 15.2%, respectively.

Consider `Nc1nc2cc(-c3cncc(Oc4ccc(F)cc4)c3)ccc2[nH]1`, for which the growth inhibition in test [1] is 8.5%; in test [2], 18.5%.

Turning to `CNC(=O)c1nn(C)c2c1C(C)(C)Cc1cnc(Nc3ccc(N4CCN(C)CC4)cc3)nc1-2`, the growth inhibition in test [1] is 37.5%; in test [2] it was 1.25%.

Turning to `Cn1c(=O)c2c(S(C)(=O)=O)snc2n(C)c1=O`, the growth inhibition was 9% in test [1] and 13.2% in test [2].

Take `CC(=O)NCC1CN(c2ccc(-c3ccc(CO)cc3)c(F)c2)C(=O)O1` (stereo not given): the growth inhibition in test [1] is 4%; in test [2], 13.2%.

With `O=C(c1cc2ccccc2o1)N1CCN(Cc2ccc3c(c2)OCO3)CC1`, the growth inhibition in test [1] was 12.8%; in test [2], 7.25%.

In the case of `O=C(C1CCN(c2nnc(-n3cccc3)s2)CC1)N1CCC(Cc2ccccc2)CC1`, the growth inhibition was 7.5% in test [1] and 0.5% in test [2].

`Nc1nccc2ccc(-c3ccc4nccn4c3)cc12`: the growth inhibition in test [1] was 5.5%; in test [2], 13.5%.

With `Cc1cc(OCC(=O)Nc2ccc(C(C)C)cc2)n(C)c(=O)c1C#N`, the results for the growth inhibition in test [1] and in test [2] were 3.5% and 8%, respectively.

Turning to `Nc1ncnc2[nH]nc(Cc3cccc4ccccc34)c12`, the growth inhibition was 6.25% in test [1] and 0% in test [2].

As for `Cc1nn(C(=O)Nc2cccc(C(F)(F)F)c2)c(C)c1Sc1ncccn1`, the results for the growth inhibition in test [1] and in test [2] were 28.2% and 15.2%, respectively.

Consider `COc1ccc(Cl)cc1NC(=O)CN(C)C(=O)c1cnn(-c2ccccc2)n1`, for which the results for the growth inhibition in test [1] and in test [2] were 14.5% and 15.2%, respectively.

Turning to `NCCCC(N)(C(=O)O)C(F)F` (stereo not given), the growth inhibition is 13.5% in test [1] and 17.2% in test [2].

For the molecule `COc1cccc(OC)c1C(=O)Nc1ccc(Cl)c(-c2nc3ccccc3s2)c1`, the results for the growth inhibition in test [1] and in test [2] were 7.75% and 0.75%, respectively.

As for `CCc1nc2ccccc2n1CC(O)COc1cc(C)ccc1Cl` (stereo not given), the growth inhibition was 1.25% in test [1] and 11% in test [2].

For the molecule `COc1cccc(-c2cc3c(Nc4cccnc4)nccc3[nH]2)c1`, the growth inhibition is 4% in test [1] and 5% in test [2].

On to `Cc1noc(C)c1C(=O)N1CCCC(c2[nH]c3c(C)cccc3c2-c2ccncc2)C1` (stereo not given), for which the results for the growth inhibition in test [1] and in test [2] were 7.5% and 14%, respectively.

Regarding `N#CCN(CCCCN1CCN(c2ccc(F)cc2)CC1)C(=O)OCc1ccccc1`, the growth inhibition in test [1] is 11.2%; in test [2], 2.5%.

For `CC[C@@H](CO)NCCN[C@@H](CC)CO`, the growth inhibition was 6.75% in test [1] and 12.2% in test [2].

As for `Cc1cc(Cl)ccc1NC(=O)CCc1ccc(S(=O)(=O)NCC(C)C)cc1`, the growth inhibition is 9.75% in test [1] and 0% in test [2].

For `CC(=O)NCC1CN(c2ccc(-c3ccc(CNCc4cn[nH]n4)cc3)c(F)c2)C(=O)O1` (stereo not given), the growth inhibition in test [1] was 15.5%; in test [2], 0%.

Regarding `O=C(Nc1ccc(N2CCNCC2)cc1)c1ccn2ncc(-c3cccc(Cl)c3)c2n1`, the growth inhibition in test [1] is 12%; in test [2] it was 14.5%.

Consider `CCCn1c(CNc2ccccc2O)nc2ccccc21`, for which the growth inhibition is 11.2% in test [1] and 13.2% in test [2].

Regarding `CCOc1ccccc1NC(C)C(=O)Nc1cc(C(F)(F)F)ccc1N1CCOCC1` (stereo not given), the growth inhibition in test [1] was 27.8%; in test [2] it was 0%.

Regarding `CS(=O)(=O)c1ccccc1C(=O)N(Cc1ccccc1)c1ccccc1`, the values for the growth inhibition in test [1] and in test [2] were 13.2% and 24%, respectively.

In the case of `COc1ccc(C2=NN(C3CCCCCC3)C(=O)[C@@H]3CC=CC[C@H]23)cc1OCCCCOc1ccc(-c2nnn[nH]2)cc1`, the growth inhibition in test [1] is 2.5%; in test [2] it was 9.5%.

As for `Cc1ccc2cc(C3NC(=O)c4ccccc4N3)c(Cl)nc2c1` (stereo not given), the growth inhibition in test [1] is 8%; in test [2], 4%.

In the case of `CNC(=O)c1cc(S(=O)(=O)N2CCN(c3ccccn3)CC2)cs1`, the growth inhibition was 0% in test [1] and 18.2% in test [2].

In the case of `CCOc1ccc(OCC(=O)Nc2cc(C)cc(C)c2)cc1`, the growth inhibition in test [1] is 12.2%; in test [2] it was 18%.

Consider `Nc1ccc2ncnc(Nc3ccc(OCc4cccc(F)c4)c(Cl)c3)c2c1`, for which the growth inhibition in test [1] was 12.8%; in test [2], 8.25%.

As for `Cc1cc(NC(=O)c2ccc(Oc3ccc(Cl)cc3O)o2)no1`, the growth inhibition is 18.8% in test [1] and 2.75% in test [2].

With `CC(C)(C)OC(=O)N1CCC(Cn2nc(-c3cnc4ccccc4c3)c3c(N)ncnc32)CC1`, the values for the growth inhibition in test [1] and in test [2] were 21.2% and 4.5%, respectively.

Regarding `c1ccc(Oc2ccc(-c3cc(N4CCOCC4)[nH]n3)cc2)cc1`, the growth inhibition in test [1] is 4.25%; in test [2], 8%.

In the case of `CC1CCCCN1C(=O)NCCc1coc(-c2ccc(F)cc2)n1` (stereo not given), the values for the growth inhibition in test [1] and in test [2] were 11% and 0%, respectively.

Consider `CCCCOC(=O)Nc1cc2nc(C3CCCCC3)[nH]c2cc1N1CCCC1`, for which the figures for the growth inhibition in test [1] and in test [2] were 11% and 0%, respectively.

Turning to `COc1ccc(-c2nc(-c3cccc(NC(=O)Cc4ccc(F)cc4)c3)no2)cc1OC`, the growth inhibition is 6.25% in test [1] and 4% in test [2].

On to `Cc1cc(NCC(C)C)c2[nH]nc(-c3ccccc3)c2n1`, for which the figures for the growth inhibition in test [1] and in test [2] were 4.5% and 0.75%, respectively.

For `N#Cc1nc(-c2ccccc2)oc1S(=O)(=O)c1ccc(Cl)cc1`, the growth inhibition in test [1] is 48.8%; in test [2], 6.25%.

Turning to `COc1cccn2c(C(=O)N3CCCCC3)c(C(F)(F)F)nc12`, the values for the growth inhibition in test [1] and in test [2] were 8.75% and 5%, respectively.

On to `Cc1ccc(NC(=O)c2nc[nH]c2C(=O)Nc2nc3ccccc3[nH]2)c(C)c1`, for which the growth inhibition in test [1] was 17.8%; in test [2], 1.25%.

Consider `CCC(Sc1nc2ccccc2o1)C(=O)Nc1nccs1` (stereo not given), for which the growth inhibition in test [1] was 5.75%; in test [2], 15.5%.

As to `FC(F)(F)c1cnc(Sc2nnc(-c3ccncc3)o2)c(Cl)c1`, the growth inhibition in test [1] was 3.5%; in test [2] it was 0%.
